Results filed as inconclusive are left out. A call without a number means that no potency is given here. Activity calls are given as the source filed them. The call rests on the fitted dose curve; in most records, active means well fitted inhibition curve with a large enough effect; inconclusive means small, poorly fitted or top-dose-only effect; inactive means flat fitted curve, though single readings scatter.
Assays:
[1] = biological target: Glutathione peroxidase 1 (Homo sapiens) (UniProt P07203); assay: Primary qHTS Assay for Inhibitors of Recombinant Selenoprotein Glutathione Peroxidase 1 (GPX1) (AID 1845191)
Outline: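 GPX1 10 nM, GR 100 nM, GSH 1 mM, NADPH 0.5 mM, CHP 0.5 mM (final). 30-min cpd preincubation, RT. Ex340/Em450 read t=0, t=15 min.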

[2] = biological target: Phospholipid hydroperoxide glutathione peroxidase GPX4 (Homo sapiens) (UniProt P36969); assay: Primary qHTS Assay for Inhibitors of Recombinant Selenoprotein Glutathione Peroxidase 4 (GPX4) (AID 1845192); further: potency means the concentration at half of the fitted maximal effect
Outline: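 qHTS, GR-coupled: GPX4 200 nM + cpd 30 min RT → GSH 1 mM, NADPH 0.5 mM, GR 100 nM → CHP 0.5 mM start; fluor 340/450 at t0 and t15 min; no-enzyme wells as control.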
Further: nearly all actives have a fitted effect of over 65% in size.

Chain of Glutathione peroxidase 1 (Homo sapiens) (P07203 whole entry, looked up): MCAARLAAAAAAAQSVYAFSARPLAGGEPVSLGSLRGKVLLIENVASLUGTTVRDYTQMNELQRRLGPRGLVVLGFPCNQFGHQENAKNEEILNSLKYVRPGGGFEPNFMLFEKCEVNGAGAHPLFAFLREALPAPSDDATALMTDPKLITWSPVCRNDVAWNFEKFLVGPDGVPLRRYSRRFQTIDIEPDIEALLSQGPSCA
Chain of Phospholipid hydroperoxide glutathione peroxidase GPX4 (Homo sapiens) (P36969 whole entry, looked up): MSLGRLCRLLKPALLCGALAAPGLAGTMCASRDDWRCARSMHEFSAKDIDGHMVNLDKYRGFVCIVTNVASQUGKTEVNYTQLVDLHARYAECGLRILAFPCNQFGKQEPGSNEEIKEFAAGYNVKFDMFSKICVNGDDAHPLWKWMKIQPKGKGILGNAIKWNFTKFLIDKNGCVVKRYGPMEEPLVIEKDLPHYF

SMILES	Potency [1]	Potency [2]
Cc1sc2ccccc2c1CC1=NCCN1	inactive	–
CCCC(=O)OC(C(Cl)(Cl)Cl)P(=O)(OC)OC (stereo not drawn)	inactive	inactive
Oc1ccc2c3c1O[C@H]1[C@@H](O)CC[C@@]4(O)[C@@H](C2)N(CC2CCC2)CC[C@]314	inactive	inactive
O=C(NCNC(=O)NC1C(=O)NC(=O)N1CO)NC1C(=O)NC(=O)N1CO (stereo not drawn)	inactive	inactive
CCCCC[C@@H](O)C1C(=O)OC(C)[C@H](O)/C=C/C=C/C=C/C=C/C=C(\C)C(O)C(O)C(O)C[C@H](O)C[C@H](O)C[C@H](O)C[C@H](O)C[C@@H]1O (stereo partly drawn)	inactive	–
NCC(O)c1cccc(O)c1 (stereo not drawn)	inactive	–
CCNC(=O)[C@H]1O[C@@H](n2cnc3c(N)ncnc32)[C@H](O)[C@@H]1O	inactive	inactive
O=C(OCCN1CCCCC1)C(O)(c1ccccc1)c1ccccc1	inactive	–
CN1CCc2cccc(Cl)c2CC1	inactive	inactive
CP(=O)(O)C1=CCNCC1	inactive	–
CCCCCCCCCC(=O)O[C@H]1CC[C@H]2[C@@H]3CCC4=CC(=O)CC[C@]4(C)[C@H]3CC[C@]12C	inactive	–
O=C(NC1CN2CCC1CC2)c1cc2ccoc2cn1 (stereo not drawn)	inactive	inactive
CC(C)(O)[C@@H]1[C@H]2OC(=O)[C@@H]1[C@]1(O)C[C@H]3O[C@]34C(=O)O[C@H]2[C@]14C	inactive	inactive
COC([CH2][Hg])CNC(=O)c1ccccc1OCC(=O)O (stereo not drawn)	inactive	–
CC(N)Cc1c[nH]c2ccc(O)cc12 (stereo not drawn)	inactive	inactive
NC(=O)c1cc(N2CC2)c([N+](=O)[O-])cc1[N+](=O)[O-]	inactive	inactive
C[C@]12CC[C@H]3[C@@H](CCC4=C(O)C(=O)CC[C@@H]43)[C@@H]1CC[C@@H]2OC(=O)CCC1CCCC1	inactive	14.1 µM (active)
C[N+]1(C)CCOC(O)(c2ccc(-c3ccc(C4(O)C[N+](C)(C)CCO4)cc3)cc2)C1 (stereo not drawn)	inactive	inactive
Cn1sc(Cl)cc1=O	inactive	–
C[N+](C)(C)CC#CCN1CCCC1=O	inactive	inactive
O=C(C[C@@H]1NCCC[C@H]1O)Cn1cnc2cc(Br)c(Cl)cc2c1=O	inactive	17.8 µM (active)
N[C@@H](Cn1oc(=O)[nH]c1=O)C(=O)O	inactive	inactive
CCCN(CCC)C1Cc2cc(OC)c(OC)cc2C1	inactive	inactive
COc1ccc2c(c1)/C(=C/c1cnc[nH]1)C(=O)N2	inactive	–
CCC1(C)CC(=O)NC(=O)C1	inactive	–
CCN(CC)C(=O)N[C@H]1C[C@@H]2c3cccc4[nH]cc(c34)C[C@H]2N(C)C1	inactive	inactive
C/C(O)=C(\C#N)C(=O)Nc1cc(Br)ccc1Br	inactive	inactive
C[C@]12CC[C@H]3[C@@H](CC[C@@]45O[C@@H]4C(O)=C(C#N)C[C@]35C)[C@@H]1CC[C@@H]2O	inactive	inactive
CC[N+](C)(CC)CCOC(=O)C(O)(c1ccccc1)c1ccccc1	inactive	inactive

Source: PubChem BioAssay (NCATS)
